The text below walks through data of ChEMBL document CHEMBL1961873, “Compounds: GSK PKIS; Assays: Nanosyn kinase panel” (2012).

The target of assay [1] is Ribosomal protein S6 kinase alpha-6 (Homo sapiens) (UniProt Q9UK32). Conditions: at 1 µM.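 Further: each value is a mean inhibition of RSK4 from a GSK PKIS panel screen.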
Assay [2] concerns the target T1, Serine/threonine-protein kinase Sgk1 (Homo sapiens) (UniProt O00141).
T1 sequence (whole entry): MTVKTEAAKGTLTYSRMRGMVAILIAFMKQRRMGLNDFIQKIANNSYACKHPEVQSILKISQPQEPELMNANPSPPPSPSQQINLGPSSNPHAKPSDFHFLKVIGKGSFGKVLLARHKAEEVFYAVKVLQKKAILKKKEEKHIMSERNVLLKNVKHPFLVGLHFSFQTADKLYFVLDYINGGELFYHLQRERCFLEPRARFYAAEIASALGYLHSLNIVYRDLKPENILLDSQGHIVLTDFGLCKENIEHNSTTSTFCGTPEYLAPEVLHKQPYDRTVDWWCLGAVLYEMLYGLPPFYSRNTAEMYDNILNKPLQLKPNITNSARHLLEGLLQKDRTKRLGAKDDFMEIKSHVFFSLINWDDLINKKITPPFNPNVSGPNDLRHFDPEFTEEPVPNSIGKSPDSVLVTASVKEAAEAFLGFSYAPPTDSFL
The following applies: at 0.1 µM.

The target of assay [3] is T1, Serine/threonine-protein kinase Sgk1 (Homo sapiens). The following applies: at 1 µM.
The target in assay [4] is T2, Serine/threonine-protein kinase Sgk2 (Homo sapiens) (UniProt Q9HBY8).
T2 sequence (whole entry): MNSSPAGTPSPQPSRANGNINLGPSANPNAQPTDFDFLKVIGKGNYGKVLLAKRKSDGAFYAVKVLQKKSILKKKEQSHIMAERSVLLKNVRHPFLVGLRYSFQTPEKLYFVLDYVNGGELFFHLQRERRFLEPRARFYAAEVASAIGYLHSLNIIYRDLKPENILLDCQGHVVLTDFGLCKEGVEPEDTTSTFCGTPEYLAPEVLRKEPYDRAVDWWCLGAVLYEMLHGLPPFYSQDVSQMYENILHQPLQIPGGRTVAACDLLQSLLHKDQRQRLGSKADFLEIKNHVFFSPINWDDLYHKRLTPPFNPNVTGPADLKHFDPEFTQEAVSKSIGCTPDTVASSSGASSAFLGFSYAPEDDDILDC
The following applies: at 0.1 µM.

Assay [5] addresses T2, Serine/threonine-protein kinase Sgk2 (Homo sapiens). The following applies: at 1 µM.
Assay [6] concerns the target T3, Serine/threonine-protein kinase Sgk3 (Homo sapiens) (UniProt Q96BR1).
T3 sequence (whole entry): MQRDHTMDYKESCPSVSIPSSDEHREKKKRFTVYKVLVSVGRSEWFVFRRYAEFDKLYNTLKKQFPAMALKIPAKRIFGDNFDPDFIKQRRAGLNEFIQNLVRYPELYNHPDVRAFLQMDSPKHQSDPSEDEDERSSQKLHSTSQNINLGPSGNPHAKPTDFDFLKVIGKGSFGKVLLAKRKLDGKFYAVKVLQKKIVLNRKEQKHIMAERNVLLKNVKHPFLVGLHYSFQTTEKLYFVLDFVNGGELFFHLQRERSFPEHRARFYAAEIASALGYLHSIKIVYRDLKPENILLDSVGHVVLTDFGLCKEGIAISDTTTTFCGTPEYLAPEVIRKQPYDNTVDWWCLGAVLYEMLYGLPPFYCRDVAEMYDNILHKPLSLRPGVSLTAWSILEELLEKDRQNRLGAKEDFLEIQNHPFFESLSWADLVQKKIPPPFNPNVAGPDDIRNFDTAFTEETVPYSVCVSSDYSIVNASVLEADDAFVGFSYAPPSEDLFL
Conditions: at 0.1 µM.

Assay [7] deals with T3, Serine/threonine-protein kinase Sgk3 (Homo sapiens). The following applies: at 1 µM.
Assay [8] concerns the target 5'-AMP-activated protein kinase catalytic subunit alpha-1 (Homo sapiens) (UniProt Q13131). The following applies: at 0.1 µM.
The target is the same in assay [9]. Conditions: at 1 µM.
In assay [10] the target is 5'-AMP-activated protein kinase catalytic subunit alpha-2 (Homo sapiens) (UniProt P54646). The following applies: at 0.1 µM.
For assay [11] the target is unchanged. Conditions: at 1 µM.
Assay [12] concerns the target T4, NUAK family SNF1-like kinase 1 (Homo sapiens) (UniProt O60285).
T4 sequence (whole entry): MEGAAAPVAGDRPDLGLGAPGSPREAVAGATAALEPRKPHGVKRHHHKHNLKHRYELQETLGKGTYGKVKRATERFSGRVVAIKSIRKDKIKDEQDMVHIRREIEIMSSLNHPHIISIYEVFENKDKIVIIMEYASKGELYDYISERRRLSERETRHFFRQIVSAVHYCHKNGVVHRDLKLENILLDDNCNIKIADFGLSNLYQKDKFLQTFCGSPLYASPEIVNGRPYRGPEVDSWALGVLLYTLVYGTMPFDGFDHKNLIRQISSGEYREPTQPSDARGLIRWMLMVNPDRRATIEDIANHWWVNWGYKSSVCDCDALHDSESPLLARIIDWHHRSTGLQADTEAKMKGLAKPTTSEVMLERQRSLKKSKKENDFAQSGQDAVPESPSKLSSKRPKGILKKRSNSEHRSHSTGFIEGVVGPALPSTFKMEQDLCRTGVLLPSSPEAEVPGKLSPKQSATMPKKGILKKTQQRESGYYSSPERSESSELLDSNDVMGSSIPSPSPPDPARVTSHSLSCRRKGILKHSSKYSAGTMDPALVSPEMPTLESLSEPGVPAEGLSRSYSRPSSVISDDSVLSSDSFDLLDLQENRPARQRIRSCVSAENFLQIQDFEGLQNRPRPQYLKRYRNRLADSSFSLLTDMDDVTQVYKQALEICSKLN
The following applies: at 0.1 µM.

The target of assay [13] is T4, NUAK family SNF1-like kinase 1 (Homo sapiens). Conditions: at 1 µM.
Assay [14] has as its target T5, Serine/threonine-protein kinase BRSK1 (Homo sapiens) (UniProt Q8TDC3).
T5 sequence (whole entry): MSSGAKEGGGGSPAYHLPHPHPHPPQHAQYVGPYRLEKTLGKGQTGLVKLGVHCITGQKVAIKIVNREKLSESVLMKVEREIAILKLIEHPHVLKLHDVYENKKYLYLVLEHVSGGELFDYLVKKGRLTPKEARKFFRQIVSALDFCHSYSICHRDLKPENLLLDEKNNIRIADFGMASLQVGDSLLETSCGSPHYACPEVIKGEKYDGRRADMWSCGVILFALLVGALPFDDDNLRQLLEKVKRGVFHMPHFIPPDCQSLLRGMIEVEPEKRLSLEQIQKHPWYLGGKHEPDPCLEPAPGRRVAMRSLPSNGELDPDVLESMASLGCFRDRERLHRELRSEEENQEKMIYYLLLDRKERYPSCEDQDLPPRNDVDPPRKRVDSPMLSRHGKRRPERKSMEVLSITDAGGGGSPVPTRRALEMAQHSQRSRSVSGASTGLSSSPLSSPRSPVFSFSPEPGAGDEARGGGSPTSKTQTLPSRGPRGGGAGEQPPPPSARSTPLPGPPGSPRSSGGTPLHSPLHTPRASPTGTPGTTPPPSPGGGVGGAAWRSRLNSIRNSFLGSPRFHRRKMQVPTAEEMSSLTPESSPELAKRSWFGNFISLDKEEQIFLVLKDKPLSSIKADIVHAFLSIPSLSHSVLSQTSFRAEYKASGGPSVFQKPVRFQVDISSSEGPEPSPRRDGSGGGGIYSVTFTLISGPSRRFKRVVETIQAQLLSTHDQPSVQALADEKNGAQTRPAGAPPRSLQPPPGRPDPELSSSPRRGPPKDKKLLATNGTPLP
The following applies: at 0.1 µM.

The target of assay [15] is T5, Serine/threonine-protein kinase BRSK1 (Homo sapiens). Conditions: at 1 µM.
Assay [16] deals with T6, Serine/threonine-protein kinase BRSK2 (Homo sapiens) (UniProt Q8IWQ3).
T6 sequence (whole entry): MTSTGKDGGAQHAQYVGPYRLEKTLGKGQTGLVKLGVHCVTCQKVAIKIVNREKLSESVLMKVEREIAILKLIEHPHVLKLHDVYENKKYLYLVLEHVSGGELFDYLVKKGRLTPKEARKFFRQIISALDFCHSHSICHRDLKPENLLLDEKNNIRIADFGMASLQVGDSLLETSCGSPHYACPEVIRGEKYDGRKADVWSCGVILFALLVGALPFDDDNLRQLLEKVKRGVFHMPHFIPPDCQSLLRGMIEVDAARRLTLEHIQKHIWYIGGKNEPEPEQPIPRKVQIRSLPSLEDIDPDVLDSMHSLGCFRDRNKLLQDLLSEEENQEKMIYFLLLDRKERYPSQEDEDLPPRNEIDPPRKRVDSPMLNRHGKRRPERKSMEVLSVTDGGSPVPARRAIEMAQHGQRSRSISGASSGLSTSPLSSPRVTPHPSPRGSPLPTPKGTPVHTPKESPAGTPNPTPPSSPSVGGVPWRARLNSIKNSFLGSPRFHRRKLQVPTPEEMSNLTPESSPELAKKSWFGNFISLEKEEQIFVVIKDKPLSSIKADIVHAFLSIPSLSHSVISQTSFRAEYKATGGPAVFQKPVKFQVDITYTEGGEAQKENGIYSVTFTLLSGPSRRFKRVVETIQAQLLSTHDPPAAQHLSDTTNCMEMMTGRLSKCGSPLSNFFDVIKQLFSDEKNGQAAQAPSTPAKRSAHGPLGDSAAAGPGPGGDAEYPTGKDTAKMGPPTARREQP
Conditions: at 0.1 µM.

Assay [17] deals with T6, Serine/threonine-protein kinase BRSK2 (Homo sapiens). Conditions: at 1 µM.
Assay [18] has as its target Calcium/calmodulin-dependent protein kinase type 1D (Homo sapiens) (UniProt Q8IU85). The following applies: at 0.1 µM.
For assay [19] the target is unchanged. Conditions: at 1 µM.
In assay [20] the target is Calcium/calmodulin-dependent protein kinase type II subunit alpha (Homo sapiens) (UniProt Q9UQM7). The following applies: at 0.1 µM.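 Further: reported values are averages (mean inhibition of CAMK2A).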

Each structure is given as a SMILES string.

Chain of Calcium/calmodulin-dependent protein kinase type II subunit alpha (Homo sapiens) (Q9UQM7 whole entry): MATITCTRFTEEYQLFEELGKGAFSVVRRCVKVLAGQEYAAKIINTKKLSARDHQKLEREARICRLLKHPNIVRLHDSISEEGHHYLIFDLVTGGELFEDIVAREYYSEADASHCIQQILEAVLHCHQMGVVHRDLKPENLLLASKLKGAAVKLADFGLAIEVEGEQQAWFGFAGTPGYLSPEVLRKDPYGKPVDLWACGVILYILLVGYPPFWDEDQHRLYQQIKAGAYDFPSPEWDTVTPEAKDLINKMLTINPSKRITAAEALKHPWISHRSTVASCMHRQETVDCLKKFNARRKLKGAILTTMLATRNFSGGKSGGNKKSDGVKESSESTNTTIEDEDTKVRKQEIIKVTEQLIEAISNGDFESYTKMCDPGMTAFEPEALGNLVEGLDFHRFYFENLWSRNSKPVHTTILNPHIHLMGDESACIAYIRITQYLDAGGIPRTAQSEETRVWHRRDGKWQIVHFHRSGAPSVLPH
Chain of Calcium/calmodulin-dependent protein kinase type 1D (Homo sapiens) (Q8IU85 whole entry, looked up): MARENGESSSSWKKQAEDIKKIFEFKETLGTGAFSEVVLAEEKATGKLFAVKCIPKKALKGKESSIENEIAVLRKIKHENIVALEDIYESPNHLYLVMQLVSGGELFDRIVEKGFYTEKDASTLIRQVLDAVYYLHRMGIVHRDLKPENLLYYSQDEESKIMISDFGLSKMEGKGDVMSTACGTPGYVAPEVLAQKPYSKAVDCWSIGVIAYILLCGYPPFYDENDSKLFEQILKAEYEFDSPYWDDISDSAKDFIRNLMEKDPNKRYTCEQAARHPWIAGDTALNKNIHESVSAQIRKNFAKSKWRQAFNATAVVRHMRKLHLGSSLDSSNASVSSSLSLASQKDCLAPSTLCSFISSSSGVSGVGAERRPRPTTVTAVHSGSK
Chain of 5'-AMP-activated protein kinase catalytic subunit alpha-2 (Homo sapiens) (P54646 whole entry, looked up): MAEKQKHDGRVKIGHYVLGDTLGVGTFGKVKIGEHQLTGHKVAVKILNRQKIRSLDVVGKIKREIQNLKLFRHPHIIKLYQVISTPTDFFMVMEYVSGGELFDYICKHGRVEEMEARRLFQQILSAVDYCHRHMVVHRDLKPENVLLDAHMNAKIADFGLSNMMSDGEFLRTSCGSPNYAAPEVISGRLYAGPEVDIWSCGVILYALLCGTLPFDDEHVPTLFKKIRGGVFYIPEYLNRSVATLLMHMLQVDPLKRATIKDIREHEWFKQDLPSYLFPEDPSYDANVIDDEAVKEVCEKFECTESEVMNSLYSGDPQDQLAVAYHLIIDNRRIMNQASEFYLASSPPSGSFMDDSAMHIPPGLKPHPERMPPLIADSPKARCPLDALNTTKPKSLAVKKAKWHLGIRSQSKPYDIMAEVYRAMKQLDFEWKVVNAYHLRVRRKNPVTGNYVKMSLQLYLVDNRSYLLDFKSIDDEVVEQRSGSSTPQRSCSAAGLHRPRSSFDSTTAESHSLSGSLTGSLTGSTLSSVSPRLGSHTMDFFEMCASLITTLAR
Chain of 5'-AMP-activated protein kinase catalytic subunit alpha-1 (Homo sapiens) (Q13131 whole entry, looked up): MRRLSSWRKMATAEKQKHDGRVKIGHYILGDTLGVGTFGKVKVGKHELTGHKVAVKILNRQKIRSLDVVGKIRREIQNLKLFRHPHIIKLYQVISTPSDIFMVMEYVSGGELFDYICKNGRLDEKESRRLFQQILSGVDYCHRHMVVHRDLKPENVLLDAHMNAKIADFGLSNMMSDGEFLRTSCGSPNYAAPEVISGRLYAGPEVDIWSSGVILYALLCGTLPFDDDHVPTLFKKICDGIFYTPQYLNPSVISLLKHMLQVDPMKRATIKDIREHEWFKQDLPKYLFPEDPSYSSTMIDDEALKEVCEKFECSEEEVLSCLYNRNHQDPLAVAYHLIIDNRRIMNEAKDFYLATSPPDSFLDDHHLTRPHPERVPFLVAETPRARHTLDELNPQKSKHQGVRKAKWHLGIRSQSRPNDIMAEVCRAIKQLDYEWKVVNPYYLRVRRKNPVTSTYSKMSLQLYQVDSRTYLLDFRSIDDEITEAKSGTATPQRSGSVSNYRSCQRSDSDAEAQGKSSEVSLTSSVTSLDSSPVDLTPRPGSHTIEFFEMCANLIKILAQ
Chain of Ribosomal protein S6 kinase alpha-6 (Homo sapiens) (Q9UK32 whole entry): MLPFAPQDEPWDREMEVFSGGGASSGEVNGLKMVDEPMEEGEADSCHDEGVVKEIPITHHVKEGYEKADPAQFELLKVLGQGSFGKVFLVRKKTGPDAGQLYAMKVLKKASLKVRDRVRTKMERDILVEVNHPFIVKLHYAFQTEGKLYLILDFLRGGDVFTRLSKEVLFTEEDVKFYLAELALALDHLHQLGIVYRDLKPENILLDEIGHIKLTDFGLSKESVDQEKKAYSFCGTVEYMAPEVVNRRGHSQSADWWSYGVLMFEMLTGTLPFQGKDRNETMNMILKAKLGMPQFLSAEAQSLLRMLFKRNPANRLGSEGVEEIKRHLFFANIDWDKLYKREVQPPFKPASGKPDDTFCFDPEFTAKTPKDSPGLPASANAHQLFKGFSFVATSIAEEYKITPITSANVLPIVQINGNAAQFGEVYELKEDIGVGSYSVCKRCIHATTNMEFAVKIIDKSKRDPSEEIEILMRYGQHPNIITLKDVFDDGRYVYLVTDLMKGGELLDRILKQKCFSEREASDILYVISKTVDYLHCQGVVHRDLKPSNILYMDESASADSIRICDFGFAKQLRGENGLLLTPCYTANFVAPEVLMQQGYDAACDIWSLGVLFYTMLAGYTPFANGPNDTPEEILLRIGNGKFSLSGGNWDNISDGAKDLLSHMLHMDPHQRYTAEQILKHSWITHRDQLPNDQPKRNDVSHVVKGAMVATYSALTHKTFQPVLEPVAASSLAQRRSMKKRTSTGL

A word on the inhibition: it is the relative decrease from the control value, in per cent. For the compound `CCCN1CCC=C(c2ccc(Nc3nc(Nc4ccccc4C(N)=O)c4cc[nH]c4n3)c(C)c2)C1`, the inhibition is 38.9% in assay [1]; 1.16% in assay [2]; 5.7% in assay [3]; 1.55% in assay [4]; 1.12% in assay [5]; 2.67% in assay [6]. Also, the inhibition in assay [7] is 2.94%; in assay [8] it was 4.78%; in assay [9], 29.5%; in assay [10] it was 8.68%; in [11], 14.5%; in assay [12], 48.4%. The inhibition in assay [13] is 69.8%; in assay [14], 3.51%; in assay [15], 4.05%; in [16], 2.36%; in assay [17], 6.53%; in assay [18], 1.21%. In addition, the results for the inhibition in assay [19] and in assay [20] were 12.8% and 3.75%, respectively.

Consider `c1cnn2ncc(-c3ccnc(Nc4ccc5c(c4)OCCO5)n3)c2c1`, for which the inhibition was determined as 9.17% in assay [1]; 2.25% in [2]; 7.34% in assay [3]; 6.82% in assay [4]; 1.72% in assay [5]; 2.27% in assay [6]. In addition, the inhibition in assay [7] was -0.29%; in assay [8], 4.61%; in assay [9] it was 11.6%; in assay [10], 1.53%; in [11] it was 12.6%; in assay [12], 52.8%. Moreover, the inhibition came to 83.2% in assay [13]; 0.46% in assay [14]; 6.78% in [15]; 2.51% in assay [16]; 9.28% in assay [17]; 1.5% in assay [18]. The results for the inhibition in assay [19] and in [20] were 5.85% and 5.45%, respectively.

With `COc1ccc(-c2ccncc2)cc1C(N)=O`, the inhibition in [1] stood at 3.03%; in assay [2], 2.81%; in assay [3], 3.03%; in [4] it was 2.33%; in assay [5], 1.26%; in assay [6], 2.05%. Besides, the inhibition in [7] was 6.23%; in [8], 2.82%; in [9], 5.78%; in assay [10], 7.48%; in [11], 4.51%; in assay [12], 1.88%. Further, the inhibition was 5.44% in assay [13]; 3.31% in assay [14]; 4.66% in assay [15]; 4.68% in assay [16]; 8.59% in assay [17]; -0.75% in [18]. For the same compound, the inhibition is 1.22% in assay [19] and 1.71% in assay [20].
